In paper PMC5540273 (PLoS ONE, 2017):

Experiments:
Settings in all cases: concentration: 1 μM, replicates: in singlicate; n = 1
BIKE = test system: T1, BIKE
T1 construct: gene BMP2K

BLK = test system: BLK
BMPR1A = test system: BMPR1A
BMPR1B = test system: BMPR1B
BMPR2 = test system: BMPR2
BMX = test system: BMX
BRAF = test system: BRAF
BRK = test system: T2, BRK
T2 construct: gene PTK6

BRSK1 = test system: BRSK1
BRSK2 = test system: BRSK2
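Note: KINOMEscan kinase panel screen.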

Compound	%Inh (BIKE) [%]	%Inh (BLK) [%]	%Inh (BMPR1A) [%]	%Inh (BMPR1B) [%]	%Inh (BMPR2) [%]	%Inh (BMX) [%]	%Inh (BRAF) [%]	%Inh (BRK) [%]	%Inh (BRSK1) [%]	%Inh (BRSK2) [%]
COc1cccc(NC(=O)Nc2ccc(C)c(-c3ccc(C(=O)Nc4ccncc4)cc3)c2)c1 [GSK1398474]	26	40	0	0	0	18	30	0	12	96.2
CC(C)c1ccc(O)cc1Nc1ccnc2ccc(C(F)(F)F)cc12 [GW482059]	13	30	0	0	0	0	0	0	1	5
FC(F)(F)c1ccccc1-c1cc(-c2c[nH]nc2-c2ccccn2)ccn1 [GW679396]	24	1	13	0	7	0	0	20	0	0
COc1ccc(CSc2nnc(-c3ccc4nccn4c3)o2)cc1C(F)(F)F	18	1	0	21	3	0	9	0	14	3
COc1cc2ncnc(Nc3cccc(Br)c3)c2cc1OC.Cl [GI230329]	19	79	0	0	0	10	0	10	20	14
Cc1c(Cn2c3ccccc3n3c(=O)cc(N4CCOCC4)nc23)cccc1C(F)(F)F [GSK2306394]	7	34	0	0	0	0	8	3	0	0
COc1ccc(Nc2nccc(N3CCC(NC(=O)C(C)c4ccc(Cl)cc4)CC3)n2)cc1 (stereo not shown) [GSK1379812]	36	5	0	0	7	28	0	0	0	13
CS(=O)(=O)CCNCc1nc(-c2ccc3ncnc(Nc4ccc(OCc5ccccc5)c(Cl)c4)c3c2)cs1.Cl [GW582764]	0	48	0	0	15	0	2	3	0	0
CC(C)c1cc(-c2ccc3c(N)n[nH]c3c2)nc(N)n1 [GSK2250882]	72	5	0	0	4	18	0	14	40	22
Cl.Cl.Cl.N#Cc1ccc(CCNc2nccc(-c3cccc(CN4CCNCC4)c3)n2)cc1 [GSK2137462]	25	0	0	0	0	12	0	8	0	2
COc1ccc(Nc2nccc(NCCNC(=O)Nc3cc(C)ccc3C)n2)cc1 [GSK1379899]	28	36	0	0	0	0	4	0	4	7
Fc1ccc(-c2nc[nH]c2-c2ccncc2)cc1 [SB-217360]	0	25	0	0	22	0	50	0	0	0
O=c1cc(N2CCOCC2)nc2n(Cc3cccc(Cl)c3Cl)c3ccccc3n12 [GSK2299009]	38	50	2	0	0	1	0	17	8	22
CCCCc1nn2ncccc2c1-c1ccnc(NC2CC2)n1 [GW684374]	23	0	0	0	0	4	7	0	0	0
COc1ccc(Nc2nccc(N3CCC(NC(=O)C(C)c4ccc(Cl)cc4)C3)n2)cc1 (stereo not shown) [GSK1379735]	25	33	19	0	4	27	0	0	7	0
Nc1cccc(-c2ccc3c(N)n[nH]c3c2)n1 [GSK2192730]	74	0	2	16	0	1	0	0	55	37
Fc1ccc(-c2nc3n(c2-c2ccncc2)CCS3)cc1 [GI98581]	32	45	0	0	0	12	0	13	0	0

Compound	%Inh (BIKE) [%]	%Inh (BLK) [%]	%Inh (BMPR1A) [%]	%Inh (BMPR1B) [%]	%Inh (BMPR2) [%]	%Inh (BMX) [%]	%Inh (BRAF) [%]	%Inh (BRK) [%]	%Inh (BRSK1) [%]	%Inh (BRSK2) [%]
Cc1cnc(N)c(/C=C/c2cncc(C(=O)NCCc3ccc(Cl)cc3Cl)c2)c1.Cl [GSK190937]	23	3	0	0	0	19	1	7	0	0
Fc1ccc(-c2nn3cccc(F)c3c2-c2ccncc2)cc1 [GW475620]	34	20	24	0	0	8	29	11	0	0
CC(=O)c1cccc(NC(=O)NC2CCN(c3ccnc(Nc4ccc(F)cc4)n3)C2)c1 (stereo not shown) [GSK1379710]	25	0	0	0	10	16	0	4	6	0
Cc1ccc(NC(=O)Nc2ccc(Cl)cc2)cc1-c1ccc(C(=O)Nc2ccncc2)cc1 [GSK1398472]	18	21	0	0	0	15	43	30	0	0
O=c1cc(N2CCOCC2)nc2n(Cc3ccccc3F)ccn12 [GSK2297428]	0	21	0	0	0	13	0	36	0	100
Cn1cncc1C(=O)NC1CCN(c2ccnc(Nc3ccc(F)cc3)n2)C1 (stereo not shown) [GSK1379717]	7	0	5	0	6	0	0	0	1	0
CCn1c(-c2c(N)noc2C)nc2cnccc21 [SB-737856]	22	0	0	0	3	0	0	0	6	0
Cc1ccc(NC(=O)Nc2ccccc2F)cc1-c1ccc(C(=O)Nc2ccncc2)cc1 [GSK1398477]	28	51	7	0	0	29	20	34	15	13
CS(=O)(=O)CCNCc1nc(-c2ccc3ncnc(Nc4ccc5c(cnn5Cc5ccccc5)c4)c3c2)cs1.Cl.Cl [GW569716]	0	38	0	0	16	2	0	17	0	0
CN1c2ccc(-c3ccc(C(N)=O)cc3)cc2-c2[nH]ncc2S1(=O)=O	9	6	0	0	0	0	0	0	0	6
Cc1c(Cn2c(C)c(C)n3c(=O)cc(N4CCOCC4)nc23)cccc1C(F)(F)F [GSK2328680]	2	29	6	0	5	14	0	6	0	0
O=C(Nc1n[nH]c2nc(-c3cccs3)c(Br)cc12)C1CC1 [SB-735297]	26	0	0	0	26	9	0	0	66	53
Nc1ncnc2occ(-c3ccc4c(c3)CCN4C(=O)Cc3cc(F)ccc3F)c12 [GSK2645446]	17	14	0	0	8	12	4	8	12	0
COc1ccc(CSc2nnc(-c3ccc4c(c3)CCO4)o2)cc1	0	0	0	0	0	0	0	0	0	0
CNC(=O)c1ccc(C)c(-n2c(C)cc(OCc3ccc(F)cc3F)c(Br)c2=O)c1	3	0	39	0	0	0	0	0	0	0
Cn1cnc2c(N)ncnc21 [SKF-97623]	0	0	0	0	0	0	0	0	24	0
CCc1ccc(-c2ccc3c(c2)-c2n[nH]cc2S(=O)(=O)N3C)cc1	12	9	0	0	0	0	0	0	0	4
